# Laboratory results: PubChem BioAssay
# Active and inactive are the calls of the source.
# How the values were obtained:
# Albumin (Bos taurus) = Albumin (Bos taurus) (UniProt P02769); experiment: bovine serum albumin binders on microarray, profiling panel, artefact control for SMM control protein annotation, biochemical, small-molecule microarray, Alexa647 label, 635/667 nm fluorescence (AID 1118); conditions: BSA-A647 binding, fluorescence 635 nm, higher = more signal;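 further: score merges 667 nm emission intensity and signal-to-noise per printed compound spot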
# Albumin (Bos taurus), sequence (P02769 whole entry, looked up): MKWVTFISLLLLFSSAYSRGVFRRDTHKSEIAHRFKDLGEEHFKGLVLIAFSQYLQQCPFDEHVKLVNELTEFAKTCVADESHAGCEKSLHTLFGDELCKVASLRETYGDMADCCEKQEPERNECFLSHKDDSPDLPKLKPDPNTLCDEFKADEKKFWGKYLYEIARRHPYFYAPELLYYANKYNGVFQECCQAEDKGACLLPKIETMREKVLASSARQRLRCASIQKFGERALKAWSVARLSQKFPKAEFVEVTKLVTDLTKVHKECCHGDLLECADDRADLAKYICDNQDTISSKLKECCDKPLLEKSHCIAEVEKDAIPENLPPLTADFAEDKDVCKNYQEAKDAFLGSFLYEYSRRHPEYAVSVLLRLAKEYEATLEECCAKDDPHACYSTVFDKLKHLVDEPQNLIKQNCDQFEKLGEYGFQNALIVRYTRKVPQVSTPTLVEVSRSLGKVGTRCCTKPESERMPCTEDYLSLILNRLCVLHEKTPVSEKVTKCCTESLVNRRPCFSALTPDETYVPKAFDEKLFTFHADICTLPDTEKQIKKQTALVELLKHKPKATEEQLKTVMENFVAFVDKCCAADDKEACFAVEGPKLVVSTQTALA
# [1] = small-molecule microarray binders of probe aXIP, primary screen, biochemical, NeuroSMM set, 635/667 nm fluorescence (AID 1119); conditions: higher = more signal, called active from +8 up or from −8 down;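 further: probe is the protein aXip251-270 applied at 1 µg/mL to compound-printed slides; binding of probe to printed compounds measured as 667 nm fluorescence plus signal to noise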
# [2] = small-molecule binders of probe aNOTCH3, primary screen, biochemical, small-molecule microarray, 635/667 nm fluorescence (AID 1120); conditions: higher = more signal;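 further: probe is a biotin-tagged antibody raised against NOTCH3 rather than NOTCH3 protein; score merges spot fluorescence near 667 nm with spot signal to noise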
# [3] = small-molecule binders of probe aNOTCH2, primary screen, biochemical, small-molecule microarray, 635/667 nm fluorescence (AID 1121); conditions: higher = more signal;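 further: score merges feature fluorescence read at 667 nm with its signal to noise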
# [4] = target: Carbonic anhydrase 2 (Homo sapiens) (UniProt P00918); experiment: CAII small-molecule binders, profiling panel, biochemical, small-molecule microarray, Alexa647-labelled CAII (AID 1122); conditions: CAII-A647 binding fluorescence, higher = more signal
# [5] = COS7 lysate on small-molecule microarray, probe aHis, 635 nm (AID 1123); conditions: COS7 cell lysate, fluorescence, higher = more signal;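 further: z-score combines 667nm fluorescence intensity with signal-to-noise per printed compound spot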
# [6] = compound binding in COS7 lysate, probe aLAP1, primary screen, cell lysate, small-molecule microarray (AID 1124); conditions: probe aLAP1, fluorescence, higher = more signal;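 further: lysate comes from COS7 cells expressing LAP1 and is applied at 0.3 µg/mL; score merges spot fluorescence near 667 nm with signal-to-noise over triplicate slides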
# Sam68 (KHDRBS1) = experiment: Sam68 small-molecule binders, primary screen, biochemical, small-molecule microarray, 635 nm fluorescence (AID 1125); conditions: small-molecule microarray binding, higher = more signal;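 further: score merges 667 nm channel intensity with signal to noise over triplicate slides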
# [7] = system: Chordin-like protein 2 (CHRDL2); experiment: CHRDL2 small-molecule binders, primary screen, biochemical, small-molecule microarray, 635 nm fluorescence (AID 1126); conditions: small-molecule microarray binding, fluorescence 635 nm; higher = more signal;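 further: printed compound slides probed with Chrdl2 protein at 4 µg/mL for 1 h at 4 C; score merges 667 nm emission intensity with signal to noise over three replicate slides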
# [8] = target: Concanavalin-A (Canavalia ensiformis) (UniProt P02866); experiment: ConA small-molecule binders, primary screen, artefact control for SMM control protein annotation, biochemical, small-molecule microarray, Alexa647 label, 635 nm (AID 1127); conditions: ConA-A647 binding fluorescence, higher = more signal;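 further: z combines 667 nm emission intensity with signal-to-noise across three replicate slides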
# Concanavalin-A (Canavalia ensiformis), sequence (P02866 whole entry, looked up): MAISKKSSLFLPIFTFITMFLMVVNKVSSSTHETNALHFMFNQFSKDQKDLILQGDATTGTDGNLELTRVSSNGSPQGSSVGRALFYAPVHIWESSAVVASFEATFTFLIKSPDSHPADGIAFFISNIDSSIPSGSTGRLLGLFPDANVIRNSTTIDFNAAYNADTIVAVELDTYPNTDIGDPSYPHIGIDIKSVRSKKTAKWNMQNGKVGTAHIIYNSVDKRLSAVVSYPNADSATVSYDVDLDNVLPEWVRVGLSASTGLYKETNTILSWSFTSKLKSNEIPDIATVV
SMILES,composite z-score (Albumin (Bos taurus)),composite Z-score [1],composite z-score [2],composite z-score [3],composite z-score [4],composite z-score [5],composite z-score [6],composite z-score (Sam68 (KHDRBS1)),composite z-score [7],composite z-score [8]
C=CC[C@]1(C(N)=O)N=C(c2ccc(OCCCO)cc2)O[C@H]1c1ccccc1CN=[N+]=[N-],1.05,0.221 (inactive),-0.0502,-0.0785,0.856,2.69,0.623,1.11,-0.63,0.885
COc1ccc([Si](C)(C)[C@@H]2[C@@H](CCO)O[C@]3(C(=O)N(Cc4ccc(NC(=O)[C@H](C)O)cc4)c4ccccc43)[C@H]2C)cc1,0.762,0.423 (inactive),-0.0288,-0.127,0.348,1.42,-0.0561,1.32,-0.0817,1.08
CC(C)(C)OC(=O)CC[C@]1(C(=O)NCCN2CCOCC2)N=C(c2ccc(OCCCO)cc2)O[C@H]1c1ccccc1CN=[N+]=[N-],0.433,0.192 (inactive),0.145,-0.057,0.865,2.05,0.663,1.32,-1.1,0.922
CC1=C([C@H](O)CCc2ccccc2)[C@H](CO)[C@@H]2C(=O)N(Cc3ccccc3)C(=O)[C@@H]2C1,0.427,0.39 (inactive),0.0349,-0.117,0.347,0.307,-0.222,-0.364,-0.0449,1.13
CCCC=C(CCC)[C@@H](NC(=O)c1ccccc1)c1ccccc1,-0.399,0.108 (inactive),0.0191,-0.0633,-0.247,0.341,0.139,-0.452,-0.768,-0.604
COC(=O)C1=C(C)N(Cc2ccccc2)c2c(C(=O)OC)c(C(=O)OC)c(C(=O)OC)c(=O)n2[C@@H]1c1ccccc1,0.8,0.242 (inactive),0.116,-0.0158,0.0478,0.247,0.763,0.383,-0.0328,0.641
COc1cccc([C@@H]2[C@@H](C)CC[C@H]3C(=O)N4[C@H](c5cccc(OC)c5)[C@@H](C)CC[C@H]4C(=O)N23)c1,0.447,-0.155 (inactive),0.0193,-0.0262,0.35,0.69,1.06,0.656,0.811,0.0858
C=C(COC)/C(=C/C[C@H](OC(C)=O)c1ccc(OCCO)cc1)c1cnc2ccccc2c1,0.0916,-0.0473 (inactive),0.196,-0.108,0.797,0.193,-0.0578,1.27,1.24,1.05
COCCOC(=O)N1C(=O)[C@@]2(c3cc(C#CC4=CCCCC4)ccc31)[C@H](c1ccc(O)cc1)N1[C@H](c3ccccc3)[C@H](c3ccccc3)OC(=O)[C@H]1[C@@H]2C(=O)N1CCCCCCC1,-0.645,1.69 (inactive),0.112,-0.122,0.425,0.129,0.135,1.29,0.729,1.12
CO[C@H]1COC(=O)CC=C[C@H](C)[C@@H](OC)COC(=O)[C@H](Cc2ccccc2)NC(=O)CC=C[C@@H]1C,-2.12,0.699 (inactive),-0.132,-0.0743,-0.961,-0.566,-0.287,-0.777,1.46,-2.53
CCN1C(C)=C(C(=O)OC)[C@@H](c2ccccc2)N2C(=O)[C@](O)(C(=O)OC)[C@@H](c3ccccc3)C(C(C)=O)=C12,-0.647,0.319 (inactive),0.641,-0.0483,0.916,-0.0995,-0.141,-0.0684,0.708,-1.15
O=C1c2ccccc2[C@](Cc2ccccc2I)(C(=O)NCc2ccccc2)[C@H](c2ccc(CO)cc2)N1Cc1ccccc1C(F)(F)F,0.609,-0.342 (inactive),-0.253,-0.11,0.631,1.37,0.595,0.514,-1.84,-0.32
CC(C)NC(=O)[C@@]1(Cc2ccccc2I)c2ccccc2C(=O)N(C2CCCCC2)[C@H]1c1ccc(CO)cc1,0.965,0.256 (inactive),0.233,0.076,0.312,2.55,0.429,1.31,0.127,1.1
COCCCNC(=O)[C@@]1(c2ccc([N+](=O)[O-])cc2)CC(=O)N(C2CCCCC2)[C@@H]1c1ccc(CO)cc1,0.502,-0.0867 (inactive),-0.391,-0.272,0.672,2.28,1.63,0.0163,-0.264,-0.194
COc1cc(Cc2cc3c(c(CCc4ccccc4)n2)[Si](C(C)C)(C(C)C)OC3)cc(OC)c1OC,-0.237,-0.334 (inactive),-0.0697,-0.165,0.0001,-0.177,-0.0868,-0.0118,0.182,0.255
NC(=O)[C@H]1[C@@H]2C(=O)O[C@@H](c3ccccc3)[C@@H](c3ccccc3)N2[C@@H](c2ccc(O)cc2)[C@]12C(=O)Nc1ccc(C#CCCO)cc12,0.0103,0.049 (inactive),-0.125,-0.0645,0.72,-0.119,0.0482,-1.09,-0.92,-1.78
